# Reference: PubChem BioAssay (NCATS)
# Values without a mark were called inactive. Inconclusive results are not listed. Entries that show only a call come without a potency. Activity calls are given as the source filed them. Unless noted, calls follow the shape of the dose curve; as a rule, active = well fitted curve in the direction sought with a large enough effect; inconclusive = small, poorly fitted or top-dose-only effect, or another doubt; inactive = no such curve, though single readings can be large; an effect the other way counts as inactive or inconclusive.
# Columns and labels:
# [1] = biological target: Lysosomal acid glucosylceramidase (Homo sapiens) (UniProt P04062); experiment: Glucocerebrosidase-p2 (AID 348; in the data active = potency below about 10 µM; also: potency is read from the fitted curve at half-maximal effect); settings: purified GBA, blue fluorogenic substrate, 40 min
# How it was run: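 Compounds titrated from 0.6 nM upwards against 0.2 nM enzyme in pH 5.9 citric acid/KH2PO4, taurocholate, tween-20; blue fluorogenic substrate 80 uM, 40 min room temperature, stopped and read Ex 365/Em 440 for AC50.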
# [2] = NFAT Signaling Pathway (AID 444; active = well fitted curve in either direction with a large enough effect, not every such curve was filed as active;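 also: carbachol stimulus at about its EC50 of 1 µM final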); settings: Jurkat NFAT-bla M1, carbachol, beta-lactamase ratio, 5 h; at 7.69 µM (top of the series) unless noted
# How it was run: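 Jurkat cells with NFAT-driven β-lactamase reporter and co-expressed M1 receptor, stimulated with carbachol (final 1 uM, ~EC50), compound titration, 5 h at 37 °C. CCF4 loaded 1 h at RT; 460/530 nm ratio gave %activity and AC50.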
# [3] = Stat Signaling Pathway (AID 446; active = well fitted curve in either direction with a large enough effect, not every such curve was filed as active;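 also: ME-180 cervical cancer cells given 40 pM IL-6 alongside compound; SIE-controlled beta-lactamase reporter measured as 460/530 nm FRET emission ratio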); settings: ME-180 SIE beta-lactamase reporter, IL-6 stimulated, 5 h; at 7.69 µM (top of the series) unless noted
# How it was run: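 IL-6/STAT signaling read in ME-180 cells via an SIE beta-lactamase reporter. Stimulus was 40 pM IL-6 (its AC50) for 5 hrs, so both activation and inhibition register.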
# [4] = biological target: Glucocorticoid receptor (Homo sapiens) (UniProt P04150); experiment: GR-GFP Redistribution (AID 450;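 active = compounds whose dose series gives a full or clear partial fitted curve of increased nuclear translocation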; also: potency is read from the fitted curve at half-maximal effect); settings: U2OS GR-GFP nuclear translocation, laser cytometry, 2 h
# [5] = biological target: Glucocorticoid receptor (Homo sapiens) (UniProt P04150); experiment: GR-EFC Redistribution (AID 451; calls by dose curve; also: potency is read from the fitted curve at half-maximal effect); settings: CHO-K1 GR-EFC translocation, beta-gal luminescence, 2 h
# How it was run: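 CHO-K1 cells expressing nuclear EA and GR-ED fragments of b-gal; compounds titrated up to 46 uM final, 2 h at 37 C. GR nuclear translocation read as complemented b-gal luminescence after 1 h RT detection.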
# [6] = biological target: Mitogen-activated protein kinase 10 (Mus musculus) (UniProt Q61831); experiment: JNK3 AlphaScreen Assay (AID 530; active = well fitted curve in either direction with a large enough effect, not every such curve was filed as active;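 also: kinase came from lysate of stimulated human HepG2 cells; signal reports phosphorylation of biotinylated GST-cJun 1-79 at Ser73 with 10 µM ATP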); settings: JNK3 lysate, c-Jun phosphorylation; series mostly up to 57.1 µM
# How it was run: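 Pre-activated (IL-1β/TNFα) JNK3 in HepG2 lysates phosphorylates biotin-GST-cJun(1-79), 10 uM ATP; anti-phospho-cJun(Ser73) AlphaScreen read at room temperature, pH 7.6 Tris buffer. Compounds pre-incubated 15 min as titrations.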
# [7] = biological target: 3',5'-cyclic-AMP phosphodiesterase 4B (Homo sapiens) (UniProt Q07343); experiment: qHTS Assay for Inhibitors of PDE-IV (AID 607; active = well fitted activation curve with a large enough effect in the main read-out, with a control signal flat, not every such curve was filed as active); settings: HEK293 ACTOne CNG channel cells, membrane potential fluorescence; series mostly up to 22.9 µM
# How it was run: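 Live HEK293 cells with a modified cyclic nucleotide-gated (CNG) channel report intracellular cAMP via membrane-potential dye fluorescence (ex 535/em 590 nm). Endogenous PDE-IV was targeted. Compounds were tested at up to 22.9 uM final; RO 20-1724 100 uM served as control.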
# [8] = biological target: Dual specificity protein kinase CLK4 (Homo sapiens) (UniProt Q9HAZ1); experiment: qHTS Assay for Inhibitors of CDC-like Kinase 4 (Kinase-Glo Assay) (AID 1770); settings: recombinant Clk4, Kinase-Glo ATP depletion luminescence; series mostly up to 66.7 µM; also: nearly all actives have a fitted effect of over 65% in size; also: potency is read from the fitted curve at half-maximal effect
# How it was run: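 Recombinant human Clk4 (25 nM) phosphorylated RS repeat peptide (100 uM) with 1 uM ATP in Tris pH 7.5/MgCl2/EGTA/DTT/Triton buffer for 4.5 h at room temperature. Residual ATP was quantified by Kinase-Glo luciferase luminescence.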
# [9] = biological target: Dual specificity protein kinase CLK4 (Homo sapiens) (UniProt Q9HAZ1); experiment: qHTS Assay for Inhibitors of CDC-like Kinase 4 (ADP-Glo Assay) (AID 1771); settings: recombinant CLK4, ADP-Glo luminescence; series mostly up to 80 µM; also: nearly all actives have a fitted effect of over 70% in size; also: potency is read from the fitted curve at half-maximal effect
# How it was run: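 25 nM Clk4 with 100 uM RS repeat peptide and 1 uM ATP (final) in buffer with 2 mM MgCl2, 0.5 mM EGTA, 2.5 mM DTT, 0.01% Triton X-100; 1 h at room temperature; ADP-Glo luminescence for ADP formed.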
# [10] = biological target: Dual specificity protein kinase CLK4 (Homo sapiens) (UniProt Q9HAZ1); experiment: qHTS Assay for Inhibitors of CDC-like Kinase 4 (ADP-FP Assay) (AID 1795); settings: Transcreener ADP fluorescence polarization; series mostly up to 50 µM; also: nearly all actives have a fitted effect of over 60% in size
# How it was run: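 Recombinant human Clk4 (6.25 nM) phosphorylated RS repeat peptide (100 uM) with 1 uM ATP in Tris pH 7.5/MgCl2/EGTA/DTT/Triton buffer for one hour. ADP was quantified by Transcreener competitive fluorescence polarization against an ADP calibration curve.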
# [11] = biological target: Ubiquitin carboxyl-terminal hydrolase 1 (Homo sapiens) (UniProt O94782); experiment: Inhibitors of USP1/UAF1: Pilot qHTS (AID 504865); settings: purified USP1/UAF1, Ub-rhodamine cleavage fluorescence; series mostly up to 54.9 µM;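 also: rhodamine fluorescence freed from ubiquitin-rhodamine substrate followed over time; top concentration of the series differs between compounds; nearly all actives have a fitted effect of over 35% in size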
# How it was run: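 USP1/UAF1 complex (1nM) preincubated with compound 15 min at room temperature, then Ub-Rho substrate (150nM final) added. Fluorescence read kinetically at 480/540 nm, 6 reads every 60 seconds. Buffer: 50mM HEPES pH 7.8, 0.5mM EDTA, 0.1 mg/ml BSA, 1mM TCEP, 0.01% Tween-20.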
# [12] = Primary qHTS for small molecule stabilizers of the endoplasmic reticulum resident proteome: Secreted ER Calcium Modulated Protein (SERCaMP) assay (AID 1508630); settings: SH-SY5Y GLuc-SERCaMP (Gaussia luciferase released on ER calcium loss) secretion, thapsigargin, luminescence; series mostly up to 38.4 µM
# How it was run: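 GLuc-SERCaMP-expressing SH-SY5Y cells, pretreated 16 h with compound, are challenged with thapsigargin to empty ER calcium stores; after 4 h, coelenterazine is added directly to the medium and luminescence is imaged.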
# [13] = biological target: Cytochrome P450 1A2 (Homo sapiens) (UniProt P05177); experiment: p450-cyp1a2 (AID 410; calls by dose curve; also: potency is read from the fitted curve at half-maximal effect); settings: recombinant CYP1A2, luciferin-ME demethylation, luminescence; series mostly up to 57 µM
# How it was run: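 20nM CYP1A2 with 100uM Luciferin-ME (at Km) in 100mM KPO4; compound preincubated 10 min, NADPH regeneration added, 60 min at room temperature. Luciferin quantified by luminescence after detection reagent; normalized to 57 uM furafylline.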
# [14] = biological target: Cytochrome P450 3A4 (Homo sapiens) (UniProt P08684); experiment: qHTS Assay for Activators of Cytochrome P450 3A4 (AID 885); settings: recombinant CYP3A4, Luciferin-PPXE luminescence, 60 min; series mostly up to 57.1 µM; also: nearly all actives have a fitted effect of over 65% in size
# How it was run: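 Quantitative HTS format: compounds preincubated with 20nM human CYP3A4 and Luciferin-PPXE substrate at KM, reaction started by NADPH regeneration, stopped after 60 min, luciferase luminescence read 20 min later.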
# [15] = qHTS Assay for Identification of Small Molecule Agonists for Hypoxia Response Element Signaling Pathway (AID 914; active = well fitted activation curve with a large enough effect in the signal ratio, with a control signal flat, not every such curve was filed as active; the % refers to the signal ratio; also: potency is read from the fitted curve at half-maximal effect); settings: ME-180 HRE-bla reporter, beta-lactamase ratio, CoCl2, 17 h; activation: hits give high values
# How it was run: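 ME-180 cells carrying an HRE-driven beta-lactamase reporter were treated with compounds in a titration series plus an EC50 level of CoCl2 for 17 h at 37 degrees Celsius; CCF4 readout as the 460nm/530nm ratio gave AC50 values.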
# [16] = biological target: Cytochrome P450 3A4 (Homo sapiens) (UniProt P08684); experiment: qHTS Assay for Inhibitors and Substrates of Cytochrome P450 3A4 (AID 884); settings: recombinant CYP3A4, Luciferin-PPXE luminescence; series mostly up to 57.1 µM; also: potency is read from the fitted curve at half-maximal effect; nearly all actives have a fitted effect of over 50% in size
# How it was run: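 20 nM human CYP3A4 with 25 uM Luciferin-PPXE (at KM) in 200 mM KPO4, preincubated 10 min with compound; NADPH regeneration started a 60 min RT reaction. Luciferin detected by luminescence, normalized to 57 uM ketoconazole as full inhibition.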
# [17] = biological target: Cytochrome P450 2C19 (Homo sapiens) (UniProt P33261); experiment: qHTS Assay for Inhibitors and Substrates of Cytochrome P450 2C19 (AID 899); settings: recombinant CYP2C19, luciferin-H EGE luminescence; series mostly up to 57.1 µM; also: potency is read from the fitted curve at half-maximal effect; nearly all actives have a fitted effect of over 60% in size
# How it was run: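 Signal comes from luciferase acting on luciferin released by CYP2C19-mediated hydroxylation of Luciferin-H EGE, 10uM (KM). Assay mix: 5nM enzyme, 50mM KPO4; 60 min at 37C with NADPH regeneration. Data normalized against 57uM ketoconazole.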
# [18] = biological target: Cytochrome P450 2D6 (Homo sapiens) (UniProt P10635); experiment: qHTS Assay for Inhibitors and Substrates of Cytochrome P450 2D6 (AID 891); settings: recombinant CYP2D6, luciferin-ME EGE luminescence; series mostly up to 57.1 µM; also: potency is read from the fitted curve at half-maximal effect; nearly all actives have a fitted effect of over 60% in size
# How it was run: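 Human CYP2D6 (5 nM) with 30 uM Luciferin-ME EGE (at Km) in 100 mM KPO4, compound preincubated 10 min, then NADPH regeneration system for 60 min at room temperature. Luciferin read by luminescence; normalized to 1.43 uM quinidine.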
# Chain of Ubiquitin carboxyl-terminal hydrolase 1 (Homo sapiens) (O94782 whole entry, looked up): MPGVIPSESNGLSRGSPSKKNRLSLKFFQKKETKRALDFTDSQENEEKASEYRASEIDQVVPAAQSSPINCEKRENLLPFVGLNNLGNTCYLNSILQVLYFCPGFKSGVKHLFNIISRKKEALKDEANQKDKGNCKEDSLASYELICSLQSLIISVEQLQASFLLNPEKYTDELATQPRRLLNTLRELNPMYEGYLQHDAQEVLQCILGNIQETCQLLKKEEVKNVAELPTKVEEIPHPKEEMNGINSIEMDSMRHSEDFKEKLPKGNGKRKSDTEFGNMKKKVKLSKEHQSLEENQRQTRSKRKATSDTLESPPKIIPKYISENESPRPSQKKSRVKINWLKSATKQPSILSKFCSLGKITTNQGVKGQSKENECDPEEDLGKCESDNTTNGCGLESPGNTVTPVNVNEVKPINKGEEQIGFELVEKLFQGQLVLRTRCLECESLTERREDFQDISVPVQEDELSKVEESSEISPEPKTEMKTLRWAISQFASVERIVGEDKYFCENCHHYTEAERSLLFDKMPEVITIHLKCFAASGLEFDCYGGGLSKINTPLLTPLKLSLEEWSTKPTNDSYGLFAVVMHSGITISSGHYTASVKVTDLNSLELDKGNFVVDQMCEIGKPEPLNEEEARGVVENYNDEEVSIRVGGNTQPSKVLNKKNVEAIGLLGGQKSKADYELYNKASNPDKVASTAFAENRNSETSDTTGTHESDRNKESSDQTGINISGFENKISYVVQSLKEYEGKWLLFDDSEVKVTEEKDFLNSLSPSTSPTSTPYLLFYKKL
# Chain of Glucocorticoid receptor (Homo sapiens) (P04150 whole entry, looked up, the tested form may be a part): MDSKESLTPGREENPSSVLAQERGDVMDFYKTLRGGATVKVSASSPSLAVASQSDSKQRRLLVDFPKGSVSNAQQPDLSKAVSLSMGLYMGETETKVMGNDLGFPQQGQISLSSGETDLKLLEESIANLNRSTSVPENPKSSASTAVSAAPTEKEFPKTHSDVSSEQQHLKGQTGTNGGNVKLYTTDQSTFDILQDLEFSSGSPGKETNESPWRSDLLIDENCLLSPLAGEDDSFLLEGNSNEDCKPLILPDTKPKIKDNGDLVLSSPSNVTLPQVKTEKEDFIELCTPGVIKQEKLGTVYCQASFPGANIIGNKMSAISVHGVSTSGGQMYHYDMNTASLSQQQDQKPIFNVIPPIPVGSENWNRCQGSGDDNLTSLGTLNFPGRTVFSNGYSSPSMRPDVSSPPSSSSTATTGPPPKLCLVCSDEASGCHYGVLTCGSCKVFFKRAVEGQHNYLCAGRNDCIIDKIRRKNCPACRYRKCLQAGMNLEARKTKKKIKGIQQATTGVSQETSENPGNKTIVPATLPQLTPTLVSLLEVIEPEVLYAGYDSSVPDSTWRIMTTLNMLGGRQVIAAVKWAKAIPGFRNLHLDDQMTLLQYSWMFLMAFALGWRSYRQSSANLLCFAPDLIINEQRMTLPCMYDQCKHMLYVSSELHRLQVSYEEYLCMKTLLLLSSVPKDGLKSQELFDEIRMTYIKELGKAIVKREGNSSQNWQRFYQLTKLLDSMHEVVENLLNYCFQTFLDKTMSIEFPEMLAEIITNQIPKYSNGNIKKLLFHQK
# Chain of Lysosomal acid glucosylceramidase (Homo sapiens) (P04062 whole entry, looked up): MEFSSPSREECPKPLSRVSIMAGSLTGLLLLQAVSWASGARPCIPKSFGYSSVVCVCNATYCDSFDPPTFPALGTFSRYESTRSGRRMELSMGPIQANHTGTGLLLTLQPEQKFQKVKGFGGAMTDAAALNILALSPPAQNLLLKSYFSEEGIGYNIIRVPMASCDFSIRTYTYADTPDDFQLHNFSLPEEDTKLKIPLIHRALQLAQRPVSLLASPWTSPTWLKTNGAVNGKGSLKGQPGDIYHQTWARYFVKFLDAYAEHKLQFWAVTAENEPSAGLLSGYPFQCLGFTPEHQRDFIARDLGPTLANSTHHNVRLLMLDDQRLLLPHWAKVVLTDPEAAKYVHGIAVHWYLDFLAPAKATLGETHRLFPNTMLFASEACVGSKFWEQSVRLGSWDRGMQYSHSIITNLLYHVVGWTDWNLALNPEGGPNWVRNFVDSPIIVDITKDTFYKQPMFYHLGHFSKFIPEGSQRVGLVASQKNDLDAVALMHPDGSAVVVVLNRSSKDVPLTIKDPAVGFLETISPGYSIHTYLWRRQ
# Chain of Dual specificity protein kinase CLK4 (Homo sapiens) (Q9HAZ1 whole entry, looked up): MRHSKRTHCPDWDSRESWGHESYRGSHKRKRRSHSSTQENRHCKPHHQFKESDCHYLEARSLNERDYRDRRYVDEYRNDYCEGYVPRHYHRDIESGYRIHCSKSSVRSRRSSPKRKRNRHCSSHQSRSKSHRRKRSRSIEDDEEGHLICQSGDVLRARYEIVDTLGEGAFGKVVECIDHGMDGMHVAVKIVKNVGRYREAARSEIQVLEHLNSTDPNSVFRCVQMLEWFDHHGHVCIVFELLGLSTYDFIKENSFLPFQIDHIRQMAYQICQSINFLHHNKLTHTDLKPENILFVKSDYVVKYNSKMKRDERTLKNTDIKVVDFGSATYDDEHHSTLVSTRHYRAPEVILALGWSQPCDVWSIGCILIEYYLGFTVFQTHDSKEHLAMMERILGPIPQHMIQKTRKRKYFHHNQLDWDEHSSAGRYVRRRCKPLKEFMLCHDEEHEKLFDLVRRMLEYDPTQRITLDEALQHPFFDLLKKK
# Chain of Cytochrome P450 3A4 (Homo sapiens) (P08684 whole entry, looked up): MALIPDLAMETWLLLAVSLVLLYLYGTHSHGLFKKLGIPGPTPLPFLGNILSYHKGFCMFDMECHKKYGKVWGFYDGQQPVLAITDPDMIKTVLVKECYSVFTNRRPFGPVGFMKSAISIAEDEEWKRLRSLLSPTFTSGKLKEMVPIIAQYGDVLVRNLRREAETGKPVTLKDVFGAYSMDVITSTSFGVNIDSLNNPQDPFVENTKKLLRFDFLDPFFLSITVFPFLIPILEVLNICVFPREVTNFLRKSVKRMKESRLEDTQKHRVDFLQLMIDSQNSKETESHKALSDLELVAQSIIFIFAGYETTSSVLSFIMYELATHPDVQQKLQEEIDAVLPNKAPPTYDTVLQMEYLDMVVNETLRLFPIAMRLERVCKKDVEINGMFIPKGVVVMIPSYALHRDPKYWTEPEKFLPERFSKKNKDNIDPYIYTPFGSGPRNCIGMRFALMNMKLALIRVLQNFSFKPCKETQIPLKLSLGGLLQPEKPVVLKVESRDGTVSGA
# Chain of Cytochrome P450 1A2 (Homo sapiens) (P05177 whole entry, looked up): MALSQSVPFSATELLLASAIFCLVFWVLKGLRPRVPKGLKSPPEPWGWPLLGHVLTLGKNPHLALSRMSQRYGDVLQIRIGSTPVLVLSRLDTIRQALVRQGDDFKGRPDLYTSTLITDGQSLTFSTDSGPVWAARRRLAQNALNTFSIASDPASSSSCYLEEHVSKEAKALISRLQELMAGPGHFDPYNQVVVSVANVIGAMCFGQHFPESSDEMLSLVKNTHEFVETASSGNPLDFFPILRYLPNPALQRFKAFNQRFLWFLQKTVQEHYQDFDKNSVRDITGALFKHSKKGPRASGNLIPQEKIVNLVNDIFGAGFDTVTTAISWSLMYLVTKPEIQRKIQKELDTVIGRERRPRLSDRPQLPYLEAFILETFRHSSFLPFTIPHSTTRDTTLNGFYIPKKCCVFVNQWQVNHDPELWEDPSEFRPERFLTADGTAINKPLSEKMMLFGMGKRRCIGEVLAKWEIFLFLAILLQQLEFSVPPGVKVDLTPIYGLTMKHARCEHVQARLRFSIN
# Chain of 3',5'-cyclic-AMP phosphodiesterase 4B (Homo sapiens) (Q07343 whole entry, looked up): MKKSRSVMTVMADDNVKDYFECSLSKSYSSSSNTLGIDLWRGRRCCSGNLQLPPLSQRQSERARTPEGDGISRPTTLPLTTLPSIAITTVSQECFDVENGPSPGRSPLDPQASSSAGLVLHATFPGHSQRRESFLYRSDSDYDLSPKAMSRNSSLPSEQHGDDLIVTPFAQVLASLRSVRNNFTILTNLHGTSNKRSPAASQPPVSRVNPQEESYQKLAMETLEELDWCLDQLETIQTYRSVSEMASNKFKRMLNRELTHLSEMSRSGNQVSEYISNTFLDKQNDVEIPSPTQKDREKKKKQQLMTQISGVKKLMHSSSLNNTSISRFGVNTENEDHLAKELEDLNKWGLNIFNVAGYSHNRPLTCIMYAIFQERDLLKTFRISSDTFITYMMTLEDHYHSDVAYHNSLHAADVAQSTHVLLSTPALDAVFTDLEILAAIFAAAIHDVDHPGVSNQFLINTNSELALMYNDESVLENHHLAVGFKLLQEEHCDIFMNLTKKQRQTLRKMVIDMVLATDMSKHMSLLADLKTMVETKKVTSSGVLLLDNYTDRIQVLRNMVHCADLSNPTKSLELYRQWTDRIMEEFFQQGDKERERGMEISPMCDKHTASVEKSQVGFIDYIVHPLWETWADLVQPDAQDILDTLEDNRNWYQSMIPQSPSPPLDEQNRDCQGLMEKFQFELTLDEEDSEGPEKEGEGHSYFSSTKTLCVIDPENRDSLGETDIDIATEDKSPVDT
# Chain of Cytochrome P450 2D6 (Homo sapiens) (P10635 whole entry, looked up): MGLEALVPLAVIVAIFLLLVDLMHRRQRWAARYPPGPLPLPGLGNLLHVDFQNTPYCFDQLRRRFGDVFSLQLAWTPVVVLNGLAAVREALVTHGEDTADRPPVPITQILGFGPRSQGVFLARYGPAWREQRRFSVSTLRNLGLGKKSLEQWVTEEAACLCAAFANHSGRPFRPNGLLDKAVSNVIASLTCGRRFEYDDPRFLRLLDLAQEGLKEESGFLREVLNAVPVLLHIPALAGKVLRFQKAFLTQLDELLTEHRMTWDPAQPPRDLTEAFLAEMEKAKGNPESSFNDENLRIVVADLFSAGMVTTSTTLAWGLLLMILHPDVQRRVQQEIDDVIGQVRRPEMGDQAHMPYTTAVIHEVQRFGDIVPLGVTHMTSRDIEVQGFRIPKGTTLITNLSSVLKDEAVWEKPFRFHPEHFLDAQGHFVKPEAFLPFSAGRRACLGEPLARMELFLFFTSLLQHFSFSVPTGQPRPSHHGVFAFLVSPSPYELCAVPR
SMILES,Potency [1] [µM],"activity change, negative = inhibition [2]","activity, negative = inhibition [3]",Potency [4] [µM],Potency [5] [µM],Potency [6],Potency [7],Potency [8],Potency [9],Potency [10],Potency [11],outcome [12],Potency [13],Potency [14],Potency [15],Potency [16],Potency [17],Potency [18]
COc1ccc(-c2nc3cnc(N(C)C)nc3n(Cc3ccc(F)cc3)c2=O)cc1,> 11.4,102% [activator] (active),126% [activator] (active),> 9.22,> 46,inactive,inactive,inactive,inactive,inactive,inactive,inactive,,,,,,
CN(C)c1ncc2nc(-c3cccc(C#N)c3)c(=O)n(C)c2n1,> 11.4,5.54%,-1.63%,> 9.22,> 46,inactive,inactive,inactive,inactive,inactive,inactive,inactive,,,,,,
CN1CCN(c2ncc3nc(-c4cn(C)c5ccccc45)c(=O)n(CCc4ccccc4)c3n2)CC1,> 11.4,,,,> 46,inactive,inactive,inactive,inactive,inactive,inactive,inactive,inactive,inactive,3.16 µM (active),,,
COc1ncc2nc(-c3ccc(F)cc3)c(=O)n(Cc3cccs3)c2n1,> 11.4,-1.45%,-28.5%,,> 46,inactive,inactive,inactive,inactive,inactive,inactive,inactive,,,,,,
CN(C)c1ccc(-c2cncnc2Nc2ccc(F)cc2)cc1,> 11.4,,-2.86%,> 46,> 46,,,10 µM (active),10 µM (active),inactive,inactive,inactive,0.501 µM (active),inactive,,0.794 µM (active),0.794 µM (active),
CCNc1ncc2nc(-c3cc(F)cc(F)c3)c(=O)n(CCOC)c2n1,> 11.4,,,> 9.22,> 46,inactive,,inactive,inactive,inactive,inactive,inactive,3.16 µM (active),inactive,,,,0.316 µM (active)
CS(=O)(=O)Nc1cccc(-c2nccc(NCc3cccs3)n2)c1,> 11.4,14.7%,-12.9%,> 46,> 46,inactive,inactive,28.2 µM (active),35.5 µM (active),inactive,inactive,inactive,,,,,,
